Reference: the supplement of paper PMC3334620
Over roughly 33,000 sequences, “E-score (-0.5 to 0.5)” has its median near -0.015; the highest 2% begin near 0.3. This is one part of a sample in which the highest values are shown more often than they occur.

biological target: T1, Abf1 (UniProt P14164); experiment: PBM E-score (8-mer binding enrichment) (E-score (-0.5 to 0.5)); higher = stronger / more preferred TF binding; settings: protein concentration: 200 nM; construct: GST-full length
T1 sequence: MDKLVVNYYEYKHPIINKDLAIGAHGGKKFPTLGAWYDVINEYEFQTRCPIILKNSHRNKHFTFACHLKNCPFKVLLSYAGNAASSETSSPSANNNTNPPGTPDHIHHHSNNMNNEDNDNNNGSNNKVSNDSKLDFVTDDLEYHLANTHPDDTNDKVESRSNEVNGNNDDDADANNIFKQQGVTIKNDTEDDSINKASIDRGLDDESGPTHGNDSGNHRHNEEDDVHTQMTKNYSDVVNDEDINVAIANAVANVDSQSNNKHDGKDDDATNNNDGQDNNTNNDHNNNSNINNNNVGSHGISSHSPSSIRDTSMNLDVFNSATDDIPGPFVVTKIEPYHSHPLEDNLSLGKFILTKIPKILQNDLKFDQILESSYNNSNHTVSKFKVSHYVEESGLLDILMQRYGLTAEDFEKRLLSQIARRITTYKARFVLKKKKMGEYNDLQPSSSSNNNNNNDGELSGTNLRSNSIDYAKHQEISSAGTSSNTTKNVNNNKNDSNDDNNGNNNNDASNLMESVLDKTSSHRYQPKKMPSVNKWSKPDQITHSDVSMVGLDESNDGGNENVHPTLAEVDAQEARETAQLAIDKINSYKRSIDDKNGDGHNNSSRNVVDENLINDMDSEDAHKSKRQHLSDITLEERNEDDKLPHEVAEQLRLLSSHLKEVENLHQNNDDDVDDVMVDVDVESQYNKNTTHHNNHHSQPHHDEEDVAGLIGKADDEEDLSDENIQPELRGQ
How it was run: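 Masliner-normalised scans of fluorescent anti-GST signal were the basis for scoring. That signal came from GST-tagged yeast transcription factors applied at about 100-200 nM to double-stranded universal all-10-mer Agilent arrays on fresh or once-stripped slides. Each ungapped eight-base word, pooled with its reverse complement, received an E-score from the Universal PBM Analysis Suite.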

Sequence	PBM E-score
GGGTTTGA	0.121
ACATTGAG	-0.169
TGTGCACA	0.0303
AGTGACGA	0.422
CGACGACG	0.177
CGTATAAA	0.417
AGGTTAAG	-0.128
GCGCCGTA	0.291
AACTGAGA	0.0232
ATGATTGC	0.0463
TGTAACAA	0.0346
ATCGTACA	0.34
ACGATGAC	0.264
ATCACGGC	0.35
CTGAATCA	-0.0743
GAAGTGAA	0.064
CTTCTATC	0.0251
CTATTAAA	-0.0136
GGAAGGAC	0.0147
AATTTGAC	0.183
AAGTGATA	0.39
CACGACGC	0.172
GCACACGC	-0.209
TCGATCGA	-0.141
AAACGGTG	0.129

Sequence	PBM E-score
GGACATCA	0.215
ACGCACCA	-0.101
TGACTTAA	0.061
ATACGGTC	0.26
AATTCGTA	0.307
GTTCTGTA	-0.0186
CTCGTCAA	0.0916
CGTCCATC	0.0706
AACGACGA	0.346
CTACGTGC	-0.0934
CATAAGTC	-0.00466
CATTGCCG	0.0936
TATGATAA	0.258
CGTTACAG	-0.0224
CAACCTAG	-0.0549
CGAGTCAA	-0.0144
ATGTCGGG	0.0062
GCGTGTGA	-0.00541
CGACGATC	0.298
AGAATCCG	-0.0715
ACTGGTCT	-0.176
CTGTGCAA	0.0274
GAAATTCA	0.0636
ATCGTCTC	0.25
AAGCCACG	0.124

Sequence	PBM E-score
CGCCGTCA	0.199
CAGTAGGA	-0.109
CAATGATG	0.106
TACTAATA	0.0826
ACGACAGA	0.308
TAAGGAAA	-0.0606
TCACGACA	0.257
AAGACGAG	-0.0454
ATAGATAC	-0.0386
GAGTGATC	0.327
AAATGACA	0.358
CATCCATA	0.0978
CTGGTTGC	-0.0319
ATGTCATA	0.176
CGACGAGA	0.13
CGTACGCA	0.217
GTTAGCAA	0.104
AACAGAGA	-0.09
TGGTACCA	-0.123
CGTGATCA	0.379
ACGCGCCT	-0.0785
CAGATCAC	0.284
ATCGTTTC	0.325
ACATTGGG	-0.0776
CTCGTGAC	0.344

Sequence	PBM E-score
AAGAATGA	0.293
CATGTCAA	0.105
GCGATATA	0.368
ATTGACGA	0.377
CACACGAA	0.341
GTCGTTGA	0.327
GCGTATAA	0.154
ATCGCCAC	0.275
GAGAAGGA	-0.18
CTCGTGTA	0.157
AGGTGACG	0.0988
CTGATATC	0.0641
GGGACGTA	0.159
GAGACATA	0.0808
TGCACGAA	0.368
ATACGACC	0.239
CTAACGAC	0.263
CACTTTGC	0.137
GTGGTATA	-0.0621
TCGTATCA	0.331
CACGTCAC	0.368
AAGTCCCC	-0.149
AGACGAAG	0.135
CTTACGAA	0.216
CGTAAATC	0.131

Sequence	PBM E-score
CCATACGG	0.281
AATGATAC	0.288
CGAGTGAC	0.358
AAGGAACA	-0.0655
AATTTCAT	0.134
TGAGAGCA	-0.0853
GCACGTCA	0.0421
AATGTCAC	0.416
AGAATTTG	-0.0116
CGTGTCAG	0.27
CGTACATC	0.134
CGGCCCGC	-0.121
AAGTTGTG	-0.0478
GCGAGGAA	-0.0784
CAATCACC	0.0554
AATATATC	0.139
ACATGATC	0.292
CGCGATTA	0.0309
AGGTTTCG	-0.199
ATTCGTAA	0.203
ATCACGCG	0.373
CATGACGG	0.0231
TCGCATAA	0.205
GCATCTCC	-0.255
ATCACTCA	0.369

Sequence	PBM E-score
CTTATCAC	0.369
TGACATCA	0.274
ATGGGTTC	-0.0947
AGTCCACC	-0.0728
TTACATAA	0.197
AATAGTGG	0.0153
GGTGATGA	0.34
CCAGGGTC	-0.217
AAACGATC	0.286
ACCGTCAG	0.0392
GAGTGACA	0.432
AAATGAGG	0.0174
AGGTCACG	0.235
ATACATTC	0.0799
AATAAATG	0.149
GATCGTCA	0.277
ATCACGAC	0.363
GGCTTTAC	-0.225
AACGACGG	0.249
TCCGACCA	-0.143
TGATCCCA	-0.0944
CTCGTGCA	0.124
GTGACAAA	0.412
GGCCGTAA	0.121
AGGGCTTC	0.0312

Sequence	PBM E-score
CTGTGATC	0.0861
TTATTAAA	0.116
AATACTAT	-0.00924
CCAACAGG	-0.363
AGTAGAAA	0.168
ATCATTCG	0.332
CAGTGAGC	-0.118
CGTGACGC	0.152
ATGATAAA	0.406
CAGTGAGA	0.0837
TACAGGGA	-0.19
TGACATAA	0.351
GCCGTATA	0.379
CGTGACCA	0.0961
GGTGTACA	-0.178
GCATACGC	-0.149
CCGTCGTA	0.282
GGATGACA	0.253
AGCTAGGG	-0.309
CTTACGGC	-0.0264
ATGTCACC	0.429
AGACGACA	0.264
TCTCGTAA	0.306
CTGATGAC	0.203
GCACGAAC	0.269

Sequence	PBM E-score
AATATCGT	0.398
ATGACATC	0.308
AATCTGCA	-0.185
CCCCGCGG	-0.255
CAACCGCA	-0.0837
CCTCCAGC	-0.322
CGACATTC	0.0424
CTACACGA	0.247
CGGTGATC	0.214
CTAGTGAC	0.316
TCGTGAAA	0.205
GGACGTGA	0.0158
GTTCACGA	0.3
GGACGACC	0.0608
CGCGTTGA	0.0564
GCCCACGA	0.019
CAATACGG	0.228
ATGATGTA	0.272
CAAGGAGC	-0.363
ATAATCAG	0.0922
GTTCTTAA	0.124
ACGATGAA	0.2
ACGGACGG	0.077
GTAGCCCA	0.0106
ATATCAAA	0.0352

Sequence	PBM E-score
ATCAGGGC	-0.198
CGATATCC	0.17
AGTGATAA	0.445
GGGGGCAA	-0.0502
CGACGGCG	0.171
CCGTGCAC	0.31
CAACGAAA	0.23
CGTCGTTA	0.257
ATCATTCC	0.25
ATAAATTG	0.115
CCGACAAA	-0.0368
GATCGGGC	-0.195
CATCGTGA	0.135
ACTCGTCT	0.0807
CACTATGA	-0.138
CATCACGC	0.191
CGTATGAG	0.189
CTATGTCC	-0.022
CAGTACCC	-0.0706
TCCGTAAA	0.145
AAATTCGT	0.328
CTGCCGAC	-0.121
TAATATCA	0.344
AACGGCGA	0.327
CCCTTTGA	-0.125

Sequence	PBM E-score
GCGTATCA	0.109
GTACGAAC	0.418
ATATAAAA	0.185
ATTGACAC	-0.12
GCCTAGGA	-0.178
ACTGTCAT	0.0825
ACCCACGA	0.287
AAATATCG	0.271
ATGTAGGG	-0.256
TTACGAAA	0.279
TGATCACA	0.292
CCGTACAC	0.3
GCGAGAAC	-0.095
ATGGTTTC	-0.0221
AGACGTGA	0.227
CGAGCTTA	-0.0534
ATAGTATG	0.161
ATAGTGAC	0.35
ACGTCACG	0.326
CGACATCA	0.315
ATGACAAA	0.338
ATATCGGG	0.018
CGCCGTAG	0.209
ATCGTTGA	0.208
CGCACCAA	-0.0891

Sequence	PBM E-score
TCGAGCAA	0.1
AATGAACT	-0.177
ATAATGAG	0.117
CGTTACAC	0.298
CTGATTTA	0.0199
CCGGTTCC	-0.286
GCCATTAA	0.0468
ACACGTCA	0.151
GCCCTCTA	-0.224
CCGTGCAA	0.334
CGACTATA	0.129
AGCAGATG	-0.0843
AAGACAAT	0.138
GGAATACA	-0.0854
CTCCCCAC	-0.0818
ATATCGTC	0.336
CTGGGCAA	-0.172
ATGAAGAG	0.0548
CATGTACA	-0.0299
CCTGTCAC	0.149
CACTTTTC	0.192
CGTGGTTC	0.0193
CACGGCTA	0.307
ATCGTAAA	0.234
GAGATCTA	-0.121

Sequence	PBM E-score
TGATAACA	0.341
AGTGTCAC	0.174
ATCATCAA	0.26
AAAGTATA	0.101
TACACCCA	-0.015
CACGCAGC	0.00826
TAACGAGA	0.295
GCTCCTGA	-0.23
GAAATGAA	0.164
CGACGAAG	0.357
GCACCCTA	-0.149
AAGTGGCT	-0.149
AACGGGGC	-0.0372
GGCACGAA	0.103
AAGTGATT	0.347
CTTATGTC	0.00318
ACGAAAGC	0.356
CTCGTGCC	-0.0761
CAGTGATA	0.377
CTAGGAGA	-0.236
CATATCAA	0.222
AGTCGTGC	0.0998
TGACGACA	0.361
ATTTATCG	0.222
GCGGACGA	0.276

Sequence	PBM E-score
ACGATGGG	-0.08
AAATATGA	0.0696
GTTTATCA	0.304
ACGACTAT	0.298
CATATACC	-0.0104
AGGTCAGC	-0.0373
ATGTCATG	0.349
ATACGGAA	0.299
TCTCTCCA	-0.031
GTAATGCA	-0.123
GAGAATAA	0.034
ACATACGC	-0.0157
AGTCATCA	0.135
TACAGGCA	0.119
CCGACATC	0.218
CCAGGGGC	-0.331
CGAAGCCG	-0.0718
CCCCATCA	-0.235
CATATTAG	0.136
CACGGCGC	0.139
CAAGGAAA	-0.198
GTCGTGCA	0.374
AATCGTAG	0.197
GTCGTACA	0.383
GCTAAAGC	-0.16

Sequence	PBM E-score
TCACTACA	0.344
CATATAAG	0.0553
ACGCACAT	-0.00733
CCGAGGTC	-0.0891
GAGTGACC	0.207
AGATTTAG	0.0517
TCACACGA	0.297
GATATCAA	0.207
CACGTCAG	0.0977
GGCGTACA	0.0819
GAATTAAA	0.00779
TCATGGGA	-0.042
TCATGACA	0.323
ACCCGTAC	0.299
ACGTGATG	0.215
CTTGCATA	0.0552
CGAGGATC	0.101
AAAGGCAG	0.17
GAGATCAA	0.109
